Results as given in PubChem BioAssay.
Active and inactive are the calls of the source.

Assay: plasmodial surface anion channel blockers, osmotic lysis – cell-based, P. falciparum Indochina, OD700, 2 h, primary screen (AID 1155);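 further: lysis reports solute entry through the parasite surface anion channel PSAC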
Settings: P. falciparum Indochina infected erythrocytes, higher = more signal, called active from +8 up or from −8 down
For COC(=O)[C@@H]1CC[C@H](C)[C@@H](c2ccc(C)cc2)N1C(=O)c1ccc(C=NO[C@@H]2O[C@H](COC(C)=O)[C@@H](OC(C)=O)[C@H](OC(C)=O)[C@H]2OC(C)=O)cc1, the z-score was -0.647 (inactive).
With COc1cccc([C@H]2Oc3ccc(OC)cc3C(=NOC[C@@H](O)[C@H]3O[C@@H]4OC(C)(C)O[C@@H]4[C@H]3O)[C@@H]2O)c1 the z-score was 0.458 (inactive).
For O=C1[C@H]2[C@H]3[C@H](O)[C@H](O)CC(=NO[C@@H]4O[C@H](CO)[C@@H](O)[C@H](O)[C@H]4O)[C@H]3CC[C@H]2C(=O)N1c1cccc(Oc2ccccc2)c1, the z-score was 0.452 (inactive).
With CCN1C(=O)[C@H]2[C@H]3[C@H](O)[C@H](O)CC(=NOCC(C)C)[C@@H]3CC[C@H]2C1=O the z-score was 0.365 (inactive).
For CC(C)C[C@H](NC(=O)CCC1CC(OC(=O)NCc2cccc3ccccc23)CC2(CCCC(COC(=O)NCc3ccccc3)O2)O1)C(=O)NCC(c1ccccc1)c1ccccc1 (some centres undefined), the z-score was 1.33 (inactive).
For COC(=O)CC=C[C@@H](C)[C@@H](C=NOC[C@H]1O[C@H](c2ccccc2)C=C[C@@H]1Oc1ccc(OC)cc1)NS(=O)(=O)c1ccc(C)cc1, the z-score was 1.56 (inactive).
With C#CCCCON=C1C[C@@H](O)[C@@H](O)[C@@H]2[C@@H]3C(=O)N(c4ccc(F)cc4F)C(=O)[C@@H]3CC[C@H]12 the z-score was -1.22 (inactive).
In the case of CO[C@H]1COC(=O)[C@@H](Cc2ccccc2)NC(=O)[C@@H](C)COC(=O)CCC[C@@H]1C, the z-score is reported as -1.66 (inactive).
For COc1cccc([C@H]2Oc3ccc(OC)cc3C(=NO[C@@H](C)c3cn([C@H](CO)Cc4ccccc4)nn3)[C@@H]2O)c1, the z-score was 0.41 (inactive).
